Source: PubChem BioAssay (NCI)
Compounds without any hit were thinned out: in the full panel of roughly 83,000, 20% have a hit.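 Each cell line was grown in a 96-well plate and treated with one concentration of compound for 48 hours. Values below 10 were considered active.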 Activity calls are given as the source filed them.

What was measured:
Assay in all cases: NCI-60 one-dose screen, 48 h (100 = growth as untreated, 0 = no growth, -100 = all killed)
Conditions in all cases: 10 µM unless noted
[1] = tested on: HCT-15 colon
[2] = tested on: HT29 colon
[3] = tested on: SNB-75 CNS
[4] = tested on: SNB-19 CNS
[5] = tested on: U251 CNS
[6] = tested on: PC-3 prostate
[7] = tested on: SK-MEL-5 melanoma
[8] = tested on: UACC-62 melanoma
[9] = tested on: LOX IMVI melanoma
[10] = tested on: SK-MEL-28 melanoma

Row | SMILES | growth [1] | growth [2] | growth [3] | growth [4] | growth [5] | growth [6] | growth [7] | growth [8] | growth [9] | growth [10]
1 | O=c1cc(C(F)(F)F)c2cc(-c3cc4ccccc4c(=O)o3)c(O)cc2o1 | 90.3% (inactive) | 106% (inactive) | 76.1% (inactive) | 67.7% (inactive) | 65.7% (inactive) | 68.5% (inactive) | 24.9% (inactive) | 21.9% (inactive) | 72.8% (inactive) | 69.6% (inactive)
2 | COc1cc(C[C@H]2COc3cc(O)cc(O)c3C2=O)ccc1O | 19.9% (inactive) | 83.8% (inactive) | 14.1% (inactive) | 31.5% (inactive) | 22.3% (inactive) | 29.7% (inactive) | 22.4% (inactive) | 30.9% (inactive) | 38.6% (inactive) | 58.4% (inactive)
3 | c1ccc(-c2nc3ccccc3[nH]2)c(OCCCCCOc2ccccc2-c2nc3ccccc3[nH]2)c1 | 58% (inactive) | 74.8% (inactive) | 89.8% (inactive) | 91.7% (inactive) | 74.5% (inactive) | 43.4% (inactive) | 58.9% (inactive) | 59.1% (inactive) | 62% (inactive) | 45.9% (inactive)
4 | O=C1C=CC2(O)OC/C(=C\c3ccccc3)C(O)=C2C1=O (stereo not given) | -6.43% (active) | 17.8% (inactive) | 38.8% (inactive) | 27.6% (inactive) | -35.2% (active) | 0.717% (active) | 31.3% (inactive) | -64.1% (active) | -82.8% (active) | 51.9% (inactive)
5 | Nc1cc(C(=O)O)cc(-n2c(O)c(C=C3N=c4ccccc4=N3)sc2=S)c1 | 103% (inactive) | 108% (inactive) | 80.7% (inactive) | 103% (inactive) | 107% (inactive) | 92.4% (inactive) | 97.9% (inactive) | 86.7% (inactive) | 95.8% (inactive) | 104% (inactive)
6 | Cc1cc(Cl)nc(N2CCN(CCNc3ccnc4cc(Cl)ccc34)CC2)n1 | 22.4% (inactive) | 10.5% (inactive) | 87.5% (inactive) | 79.9% (inactive) | 55.3% (inactive) | 43.1% (inactive) | -45.2% (active) | 29.7% (inactive) | -14.6% (active) | 47.7% (inactive)
7 | Cc1cccc(NC(=O)Cn2cc(CN3CCN(c4ccnc5cc(Cl)ccc45)CC3)nn2)c1 | 88.8% (inactive) | 98.5% (inactive) | 75% (inactive) | 89.6% (inactive) | 93% (inactive) | 63.3% (inactive) | 68.8% (inactive) | 73% (inactive) | 81.6% (inactive) | 102% (inactive)
8 | COc1cc(/C=C/C(=O)N2CCN(C(=O)c3cc(OC)c(OC)c(OC)c3)CC2)ccc1OCCCOc1cc2c(cc1OC)C(=O)N1CCC[C@H]1C=N2 | 43.4% (inactive) | 13.5% (inactive) | -48.1% (active) | 13.8% (inactive) | 7.58% (active) | -43% (active) | 2.69% (active) | -90.1% (active) | 1.38% (active) | -47.3% (active)
9 | C=CN(C(=O)N1CCN(c2cc3c(cc2F)c(=O)c(C(=O)O)cn3C2CC2)CC1)c1nc(-c2ccccc2)cs1 | 102% (inactive) | 93.1% (inactive) | 109% (inactive) | 96% (inactive) | 101% (inactive) | 91.1% (inactive) | 95.7% (inactive) | 86% (inactive) | 77.5% (inactive) | 101% (inactive)
10 | Brc1ccc(Nc2nc(Nc3cnc4ccccc4c3)c3[nH]cnc3n2)cc1 | 83% (inactive) | 70.7% (inactive) | 77.5% (inactive) | 93.6% (inactive) | 89.4% (inactive) | 27.6% (inactive) | 72.6% (inactive) | 66.8% (inactive) | 63.7% (inactive) | 94.2% (inactive)
11 | Cc1cc(N2CCN(CC(=O)Nc3ccc4c(ccn4Cc4ccccc4)c3)CC2)nc(N2CCOCC2)n1 | 65.1% (inactive) | 67.3% (inactive) | 88.7% (inactive) | 84.3% (inactive) | 70.8% (inactive) | 57% (inactive) | 83.1% (inactive) | 67.7% (inactive) | 88.2% (inactive) | 91.4% (inactive)
12 | CCN1C(=O)N(c2ccccc2)C2NC(=S)N(/N=C/C=C/c3ccccc3OC)C21 (stereo not given) | 8.49% (active) | 7.61% (active) | 25.2% (inactive) | 32.7% (inactive) | 15.6% (inactive) | 29.3% (inactive) | -14.1% (active) | 32.6% (inactive) | 15.4% (inactive) | 57.7% (inactive)
13 | Cc1ccc(Cc2cnc(NC(=O)/C=C/c3ccc(C)o3)s2)cc1 | 19.9% (inactive) | 11.4% (inactive) | 26.7% (inactive) | 56.4% (inactive) | 41.9% (inactive) | 33.3% (inactive) | 23.8% (inactive) | 31.9% (inactive) | 49.5% (inactive) | 65.5% (inactive)
